About 83,000 compounds went through this panel and 20% of them were active in at least one assay; those are over-represented in the sample as a whole.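 Percent growth is the endpoint: 0 to 100 indicates growth inhibition (40 means 60% inhibition), 0 means no net growth, and negative values indicate cell death.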 Values without a mark were called inactive. Activity calls are given as the source filed them. The calls were made as follows: active = growth percent below 10; inactive = the rest.
Key:
Test in all cases: NCI-60 one-dose screen, 48 h (100 = growth as untreated, 0 = no growth, -100 = all killed)
Conditions in all cases: 10 µM unless noted
EKVX NSCLC = test system: EKVX NSCLC
SN12C renal = test system: SN12C renal
UO-31 renal = test system: UO-31 renal
ACHN renal = test system: ACHN renal
CAKI-1 renal = test system: CAKI-1 renal
CCRF-CEM leukemia = test system: CCRF-CEM leukemia
MOLT-4 leukemia = test system: MOLT-4 leukemia
SR leukemia = test system: SR leukemia
RPMI-8226 leukemia = test system: RPMI-8226 leukemia
OVCAR-8 ovarian = test system: OVCAR-8 ovarian
OVCAR-5 ovarian = test system: OVCAR-5 ovarian
OVCAR-4 ovarian = test system: OVCAR-4 ovarian
SK-OV-3 ovarian = test system: SK-OV-3 ovarian
IGROV1 ovarian = test system: IGROV1 ovarian
OVCAR-3 ovarian = test system: OVCAR-3 ovarian
HS 578T breast = test system: HS 578T breast
NCI/ADR-RES ovarian = test system: NCI/ADR-RES ovarian
T-47D breast = test system: T-47D breast
TK-10 renal = test system: TK-10 renal
A498 renal = test system: A498 renal

SMILES	growth (EKVX NSCLC)	growth (SN12C renal)	growth (UO-31 renal)	growth (ACHN renal)	growth (CAKI-1 renal)	growth (CCRF-CEM leukemia)	growth (MOLT-4 leukemia)	growth (SR leukemia)	growth (RPMI-8226 leukemia)	growth (OVCAR-8 ovarian)	growth (OVCAR-5 ovarian)	growth (OVCAR-4 ovarian)	growth (SK-OV-3 ovarian)	growth (IGROV1 ovarian)	growth (OVCAR-3 ovarian)	growth (HS 578T breast)	growth (NCI/ADR-RES ovarian)	growth (T-47D breast)	growth (TK-10 renal)	growth (A498 renal)
N/C(=N\c1nc2c(Br)cccc2s1)C(Br)Br	16.4%	18%	4.29% (active)	-40.4% (active)	-19.6% (active)	-1.73% (active)	-2.89% (active)	-24% (active)	-16.5% (active)	-18% (active)	8.49% (active)	43.2%	53%	-67.6% (active)	-27.4% (active)	6.83% (active)	6.58% (active)	33.1%		
CC(=O)Oc1ccccc1C(=O)Nc1cc(C(C)C)ccc1C	10.5%		-0.422% (active)	10.1%	6.69% (active)	14.6%	4.63% (active)	-28.1% (active)	1.78% (active)	13.8%	43.6%	16.9%	0.738% (active)	25.5%	6.75% (active)	19.7%		9.13% (active)	21%	-29.4% (active)
CC(C)(O)c1cncc(-c2ccc3ncnc(N4CCc5cc(F)c(Cl)cc54)c3c2)c1	-2.39% (active)	18.6%	6.25% (active)	11.3%	10.6%	22.2%	0.627% (active)	18%	6.02% (active)	25.9%	25.9%	20.2%	1.96% (active)	-35.7% (active)	5.16% (active)	-8.48% (active)		4.63% (active)		
CC(=O)Oc1ccccc1C(=O)Nc1ccc(C(=O)/C=C/c2cccs2)cc1	103%	104%	105%	112%	96.2%	99.7%	104%	93.9%	96.2%	107%	109%	104%		116%	122%	120%	106%	100%		
Cc1ccc2ccc3ccc(C)nc3c2n1.Cc1ccc2ccc3ccc(C)nc3c2n1.Oc1c(Cl)cc(Cl)c2ccc(CN3CCCCC3)nc12.[Ru]	-64.9% (active)	-64.9% (active)	-89.8% (active)	-95.6% (active)	-77.7% (active)	-47.9% (active)	-52.7% (active)		-46% (active)	-75.4% (active)	-72% (active)	-45.8% (active)	-72.6% (active)	-58.4% (active)		-42.4% (active)		-55.8% (active)		-88.7% (active)
COc1cc2nc(-c3ccc(Cl)cc3)cc(OCCCNCC3CCCO3)c2cc1OC (stereo not drawn)	67.1%	47.3%	57.3%	46.6%	17.3%	49.1%	40.6%	19.5%	8.63% (active)	42.2%	50.1%	79.4%	88.4%	33.7%	87.7%	76.6%	46.8%	77.1%		
C#Cc1nc(C2=C(C)C(=N\O)/C(=N/O)C2)cs1	95.7%	98.2%	-92.4% (active)	78.7%	93.7%	87.1%	88%	54.4%	72.2%	92.3%	109%	99%	105%	-14.1% (active)	118%	86.7%	38.5%	82.6%		
CN(C)CCCOc1c2ccc(Cl)cc2nc2c1oc1ccc(Cl)cc12	31.8%	21.4%	2.96% (active)	-85.6% (active)	-12.1% (active)		1.92% (active)	-31.1% (active)	-20.8% (active)	26.7%	21.3%	50.6%	41.4%	6.89% (active)	45.4%	26.3%	-20.8% (active)	58.7%		-6.7% (active)
OC1CCc2c(-c3ccc4ncnc(N5CCc6cc(F)c(Cl)cc65)c4c3)cncc21 (stereo not drawn)	27.1%	39.3%	19%	18.6%	22.5%	40.3%	21.9%	47.9%	15.9%	52.9%	46.6%	56.1%			37.6%	27.8%	51.1%	7.03% (active)		
NC(=O)c1cc(-c2ccc3ncnc(N4CCc5cc(F)c(Cl)cc54)c3c2)cnc1N	13.6%	23.4%	22.3%	23.1%	19.9%	21%	-11.8% (active)	18.5%	-8.02% (active)	32.8%	36.5%	10.4%	35.9%	-41.2% (active)	1.86% (active)	-7.69% (active)	60.2%	0.0054% (active)		
CC(C)(C)Nc1nc2c(OCCc3ccccc3)cccn2c1-c1cccc(F)c1	5.55% (active)		-11% (active)	5.29% (active)	-11.5% (active)	3.62% (active)	-0.489% (active)	-0.873% (active)	-22.6% (active)	10.2%		19.2%	-17% (active)	10.1%		-4.86% (active)	3.69% (active)	5.21% (active)	-6.22% (active)	
CC(=O)Nc1cc(F)cc(-c2ccc3[nH]cc(-c4ccccc4)c3n2)c1	43.7%		10.1%	15.9%	-37.1% (active)	16.9%	9.24% (active)	-1.91% (active)	5.72% (active)	34%	27.4%	42.4%	13.6%	25.7%	32.5%	10.5%	33.5%	26.8%		-20.1% (active)
O=C(CCCN1C(=O)/C(=C/c2ccccc2F)SC1=S)N1CCOCC1	89.5%		72.2%	78.1%	89.2%	71.6%	91.3%	68%	75.1%	99%	94.5%	88.4%	114%			99.4%	104%	45.6%		82.8%
O=C(Nc1nc2ccc(O)cc2s1)c1cccc(C(F)(F)F)c1	55.6%		33.4%	53%	53%	31%	34.6%	75.7%	46.9%	55.5%	93.4%	63.6%		64.4%	67.2%	101%		51.3%	80.8%	78.9%
N#Cc1nc(-c2ccccc2)oc1S(=O)(=O)N1CCCCC1	76.1%		-82.2% (active)	-93.4% (active)	17.4%	4.27% (active)	0.441% (active)		64.6%	89.9%	102%	101%	132%	19.9%	-54.2% (active)	106%	99.3%	49.9%		89.9%
Clc1ccc2oc3c(OCCCn4ccnc4)c4ccccc4nc3c2c1	71.9%		43.9%	34.8%	38.5%	59.6%	24.7%	32.5%	67%	44.3%	73.5%	74.5%		55%	101%	87.8%	56.4%	74.6%		8.47% (active)
Nc1c(C(=O)c2ccc(Br)cc2)oc2nc(-c3cnccn3)cc(-c3cccs3)c12	102%		87.1%	103%	95.2%	100%	95%	91.7%	99.8%	103%	112%	96.3%	98.6%		108%	101%	102%	91.4%		
C/C(=N\NC(N)=O)c1c(O)sc(=O)[nH]c1=O	95.8%		87.1%	101%	96.9%	100%	109%	114%	102%	99.9%	102%	105%	115%	99.7%	114%	91.4%	105%	105%		
